Structures are written as SMILES. The panel holds about 83,000 compounds, 20% with a hit somewhere; the sample as a whole holds those more often.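 Each cell line was grown in a 96-well plate and treated with one concentration of compound for 48 hours. Values below 10 were considered active.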 A number with no mark means an inactive call. Calls of active or inactive are those of the source.

Holding throughout (test): NCI-60 one-dose screen, 48 h (100 = growth as untreated, 0 = no growth, -100 = all killed)
The subject of experiment [1] is HCT-15 colon. Conditions: 10 µM unless noted.
Experiment [2] relates to HT29 colon. The conditions noted are these: 10 µM unless noted.
Experiment [3] deals with SNB-75 CNS. The conditions noted are these: 10 µM unless noted.
For experiment [4], the system named is SNB-19 CNS. Conditions: 10 µM unless noted.
The test system of experiment [5] is U251 CNS. Conditions: 10 µM unless noted.
The test system of experiment [6] is PC-3 prostate. Conditions: 10 µM unless noted.
Experiment [7] deals with SK-MEL-5 melanoma. The conditions noted are these: 10 µM unless noted.
The subject of experiment [8] is UACC-62 melanoma. Conditions: 10 µM unless noted.
The subject of experiment [9] is LOX IMVI melanoma. The conditions noted are these: 10 µM unless noted.
Experiment [10] concerns SK-MEL-28 melanoma. The conditions noted are these: 10 µM unless noted.
In experiment [11] the test system is SK-MEL-2 melanoma. Conditions: 10 µM unless noted.
The test system of experiment [12] is EKVX NSCLC. Conditions: 10 µM unless noted.
The test system of experiment [13] is SN12C renal. The conditions noted are these: 10 µM unless noted.
Experiment [14] has as its system UO-31 renal. The conditions noted are these: 10 µM unless noted.
For experiment [15], the system named is TK-10 renal. Conditions: 10 µM unless noted.
The test system of experiment [16] is ACHN renal. The conditions noted are these: 10 µM unless noted.
In experiment [17] the test system is CAKI-1 renal. The conditions noted are these: 10 µM.
The subject of experiment [18] is CCRF-CEM leukemia. Conditions: 10 µM unless noted.
In experiment [19] the test system is MOLT-4 leukemia. Conditions: 10 µM unless noted.

With `O=C(NNc1nc2cc(F)ccc2n2cncc12)c1cnccn1`, the growth in [1] is 27.9%; in experiment [2] it was 33.1%; in experiment [3], 75.1%; in experiment [4] it was 33.7%; in [5], 29.8%; in experiment [6], 44.6%. Moreover, the growth in [7] is -11.6% (active); in experiment [8] it was 17.5%; in [9], 13.7%; in experiment [10] it was 26%; in experiment [11], 36%; in experiment [12], 20.3%. Also, the growth in experiment [13] is 34.2%; in [14] it was 11.7%; in [15], 44%; in [16] it was 9.12% (active); in [17], 7.86% (active); in experiment [18], 14.4%. For the same molecule, the growth in [19] was 6.82% (active).
Consider `Nc1nc(N)c2c(n1)NC(c1ccccc1)CC(c1ccc(Nc3nc(NCCO)nc(Nc4ccc(Cl)cc4)n3)cc1)=N2` (configuration not stated), for which the growth is -58% (active) in experiment [1]; -87.6% (active) in experiment [2]; 112% in [3]; -77.1% (active) in [4]; 11.9% in experiment [5]; 15.1% in experiment [6]. The growth is 55.6% in experiment [7]; 96.7% in experiment [8]; -86.1% (active) in experiment [9]; 109% in [10]; 71.9% in experiment [11]; 92.6% in experiment [12]. Further, the growth was 49.4% in [13]; 43.9% in experiment [14]; 63.7% in experiment [15]; 70.2% in experiment [16]; 61% in experiment [17]; -11.2% (active) in experiment [18]. Further, the growth in experiment [19] is 1.48% (active).
As to `CCNC(=O)Oc1ccc(/C(=C(/C)c2ccccc2)c2ccc(OCCN3CCCC3)cc2)cc1`, the growth in [1] was 46.5%; in experiment [2], 9.61% (active); in experiment [3], 79.4%; in experiment [4], 79%; in experiment [5], 58.6%; in [6] it was 64.2%. The growth in experiment [7] was 25.4%; in experiment [8], 83.4%; in experiment [9] it was 18.4%; in experiment [10], 56.2%; in [11] it was 93.3%; in experiment [12], 77.3%. The growth in experiment [13] is 78.2%; in experiment [14], 61%; in experiment [15], 102%; in [16], 86%; in experiment [17], 79.9%; in experiment [18], 64%. In addition, the growth in experiment [19] is 51.7%.
With `CC(=O)c1ccc(NC(=O)COc2ccc(C3SCC(=O)N3c3ccc(Br)cc3)cc2)cc1` (configuration not stated), the growth in experiment [1] was 98.4%; in [2] it was 107%; in experiment [3], 100%; in experiment [4], 95.2%; in experiment [5], 100%; in experiment [6] it was 91.6%. Moreover, the growth is 96.4% in experiment [7]; 79.5% in experiment [8]; 92.1% in experiment [9]; 104% in experiment [10]; 96.2% in experiment [11]; 94.4% in experiment [12]. The growth in experiment [13] was 95.1%; in [14], 84.2%; in experiment [15], 103%; in experiment [16], 97.6%; in experiment [17], 89.2%; in experiment [18], 89.9%. In addition, in experiment [19], the growth was 96.8%.
Regarding `C=C(C)[C@@H]1CC[C@]2(C(=O)ON)CC[C@]3(C)[C@H](CC[C@@H]4[C@@]5(C)C/C(=C/c6ccc(Br)cc6)C(=O)C(C)(C)[C@@H]5CC[C@]43C)[C@@H]12`, the growth in experiment [1] was 57.8%; in experiment [2], 71.5%; in experiment [3], 104%; in experiment [4], 78.2%; in experiment [5], 70.8%; in experiment [6] it was 45.8%. For the same molecule, the growth was 86.1% in [7]; 59.5% in experiment [8]; 69.7% in [9]; 84.7% in experiment [10]; 88.8% in experiment [11]; 60.5% in experiment [12]. Further, the growth in [13] is 71.5%; in experiment [14] it was 63.7%; in experiment [15] it was 105%; in experiment [16], 76%; in experiment [17], 50%; in [18] it was 67.8%. Further, the growth in experiment [19] was 47.3%.
Turning to `CC1(C)CC[C@]2(C(=O)O)CC[C@]3(C)C(=CCC4[C@@]5(C)C[C@@H](O)[C@@H]6OC(c7ccccc7O)OC[C@@]6(C)C5CC[C@]43C)C2C1` (some centres not stated), the growth in [1] is 29.8%; in experiment [2], 44.1%; in experiment [3] it was 72.6%; in [4], 59.2%; in experiment [5] it was 28.6%; in experiment [6] it was 62.9%. The growth is 63.4% in experiment [7]; 82.4% in experiment [8]; 27% in experiment [9]; 84.7% in experiment [10]; 85.7% in experiment [11]; 39.9% in [12]. Besides, the growth is 60.1% in experiment [13]; 54.8% in experiment [14]; 52.2% in experiment [15]; 25.3% in experiment [16]; 73.5% in experiment [17]; 46.8% in experiment [18]. Also, in experiment [19], the growth is 39.2%.
For the molecule `N/C(=N\OC(=O)CSc1nc2ccccc2s1)c1ccc2ccccc2c1`, the growth was 101% in experiment [1]; 103% in experiment [2]; 86.7% in experiment [3]; 99.9% in experiment [4]; 96.4% in experiment [5]; 93.6% in experiment [6]. For the same molecule, the growth in experiment [7] is 101%; in experiment [8], 91.4%; in experiment [9], 99.8%; in [10], 106%; in [11] it was 102%; in experiment [12], 91.8%. The growth is 95.2% in experiment [13]; 78.6% in experiment [14]; 118% in [15]; 91% in [16]; 85.8% in experiment [17]; 101% in experiment [18]. Moreover, in [19], the growth is 99.2%.
Take `O=C(COc1ccc(C2SCC(=O)N2c2ccc(F)cc2)cc1)c1ccccc1` (configuration not stated): the growth in experiment [1] was 95.7%; in experiment [2], 109%; in [3] it was 83.1%; in [4] it was 91.5%; in experiment [5] it was 101%; in experiment [6] it was 79.2%. Further, the growth is 97.7% in experiment [7]; 61.4% in experiment [8]; 87.6% in [9]; 102% in experiment [10]; 99.8% in [11]; 86.9% in experiment [12]. The growth in [13] is 97.1%; in experiment [14], 78.6%; in [15], 131%; in [16], 95.6%; in [17], 66%; in [18] it was 95.8%. Further, the growth in experiment [19] is 92.5%.

The values above are taken from PubChem BioAssay (NCI).
